# Results: PubChem BioAssay (Tox21)
# Values without a mark were called inactive. Calls of active or inactive are those of the source. Calls come from the whole dose curve; as a rule, active = well fitted curve in the direction sought with a large enough effect in the repeat runs; inconclusive = weak or mixed curves; inactive = flat fitted curve, though single readings scatter.
# Test: qHTS assay to test for compound auto fluorescence at 535 nm (green) in HEK293 cells (AID 720680)
# Details: green autofluorescence 485/535 nm; series mostly up to 91.3 µM; fluorescence, % of fluorescein: at the top concentration
# % is set by controls: 0 for no effect and ±100 for the full control effect.
SMILES,"fluorescence, % of fluorescein",outcome
CCN(CCO)CCO,-0.0262%,–
C=CCc1cc(OC)c2c(c1)OCO2,-0.0361% [at 95.7 µM],–
CC(C)(C1CCC(O)CC1)C1CCC(O)CC1 (stereo not given),0.0913%,–
COC(=O)[C@@H](N)CCCN/C(N)=N/[N+](=O)[O-],-0.0549% [at 46 µM],–
CC(C)(O)C(Cl)(Cl)Cl,0.0059% [at 46 µM],–
CCCC(C)(COC(N)=O)COC(N)=O,–,inactive
NCC1(CC(=O)O)CCCCC1,0.112% [at 18.6 µM],–
[P]#[In],-0.0926%,–
O=C(Cl)/C=C/C(=O)Cl,0.206% [at 95.7 µM],–
CCOC(=O)NC(C)(C)Cc1ccc(Cl)cc1,0.0454% [at 46 µM],–
N#CN=C1SCCN1Cc1ccc(Cl)nc1,-0.0853%,–
CN(CCO)CCO,0.0147% [at 95.7 µM],–
COC(=O)c1ccccc1CS(=O)(=O)NC(=O)Nc1nc(OC)cc(OC)n1,0.0572%,–
CCOC1Oc2ccc(OS(C)(=O)=O)cc2C1(C)C (stereo not given),0.0921%,–
C[N+]1(C)CCCCC1,0.169%,–
Cc1ccc(-c2nc3ccc(C)cn3c2CC(=O)N(C)C)cc1,-0.0061% [at 46 µM],–
COc1cc(CCN)cc(OC)c1OC,-0.007% [at 95.7 µM],–
CC(=O)OCC1=C(C(=O)O)N2C(=O)[C@@H](N)[C@H]2SC1,-0.0094% [at 18.6 µM],–
O=P(O)(O)c1ccccc1,-0.184%,–
Oc1ccc(Cc2ccc(O)cc2)cc1,-0.0689%,–
C=C1CC[C@@]2(O)[C@H]3Cc4ccc(O)c5c4[C@@]2(CCN3CC2CC2)[C@H]1O5,-0.0048% [at 46 µM],–
CCC(C(N)=O)N1CCCC1=O (stereo not given),-0.101% [at 46 µM],–
CCC1(c2ccccc2)C(=O)N(COC)C(=O)N(COC)C1=O,-0.0105% [at 46 µM],–
CCCCCCCCSC(=O)Oc1cc(Cl)nnc1-c1ccccc1,0.0132%,–
CCOP(=S)(OCC)Oc1ccc(Cl)cc1Cl,0.0447%,–
